Results as given in PubChem BioAssay (NCI).
Compounds without any hit were thinned out: in the full panel of roughly 79,000, 15% have a hit. Calls of active or inactive are those of the source. Cut-off read from the data, not from the text of the source: active = growth inhibition above about 70%; inactive = the rest.

Experiments:
[1] = NCI Yeast Anticancer Drug Screen. Data for the rad50 strain (AID 155);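 note: 0% = growth of vehicle-only cultures of the same strain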; settings: S. cerevisiae rad50 strain growth inhibition; at 50.0 µM; hits give high values
How it was run: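 Compounds were tested on a yeast strain with an engineered DNA damage repair alteration; the reported value is growth inhibition normalised to vehicle treatment.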

[2] = NCI Yeast Anticancer Drug Screen. Data for the mec2-1 strain (AID 157); settings: S. cerevisiae mec2-1 strain, at 50.0 µM, hits give high values
How it was run: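 Mutant yeast (mec2-1) grown with compound; growth inhibition relative to vehicle control reported.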

[3] = NCI Yeast Anticancer Drug Screen. Data for the sgs1 mgt1 strain (AID 161);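 note: 0% = growth of cultures given vehicle only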; settings: S. cerevisiae sgs1 mgt1 strain, at 50.0 µM, hits give high values
How it was run: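 Compounds are added to genetically altered yeast, and growth is compared with cultures given vehicle alone to give percent inhibition.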

[4] = NCI Yeast Anticancer Drug Screen. Data for the cln2 rad14 strain (AID 165);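 note: 0% = growth equal to vehicle treated cultures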; settings: S. cerevisiae cln2 rad14 strain, at 50.0 µM, hits give high values
How it was run: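 Readout is yeast growth inhibition versus vehicle-treated controls, using a strain with cln2 and rad14 alterations exposed to compound.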

[5] = NCI Yeast Anticancer Drug Screen. Data for the bub3 strain (AID 167); settings: S. cerevisiae bub3 mutant strain, at 50.0 µM, hits give high values
How it was run: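 Growth of a checkpoint-deficient yeast mutant is measured after compound exposure. Values represent inhibition relative to vehicle.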

[6] = NCI Yeast Anticancer Drug Screen. Data for the mlh1 rad18 strain (AID 175); settings: S. cerevisiae mlh1 rad18 strain growth inhibition; at 50.0 µM; hits give high values
How it was run: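 Genetically defined yeast (DNA repair-deficient) exposed to compounds; growth inhibition determined relative to vehicle.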

Measured: growth inhibition

COc1cc(C2CC(C)=C(C)CC2C(=O)O)cc(OC)c1OC (configuration not stated)
inactive: [1] 1.55% | [2] 22.4% | [3] 7.25% | [4] 30.1% | [5] 10.4% | [6] 19.8%

N#CCCn1ncc(C#N)c1N
inactive: [1] 3.4% | [2] -7.95% | [3] -1.5% | [4] -38.5% | [5] -2.5% | [6] 8.5%

O=C(NCC(=O)N1CCCC1C(=O)OC(=O)C1CCCN1C(=O)CNC(=O)OCc1ccccc1)OCc1ccccc1 (configuration not stated)
inactive: [1] 44.3% | [2] 1.2% | [3] 4.35% | [4] 16.2% | [5] 18.2% | [6] -28.1%

COc1cc(OC)c(NC(=O)CC2SC(N)=NC2=O)cc1Cl (configuration not stated)
inactive: [1] 9.75% | [2] 6.85% | [3] 20.2% | [4] 11% | [5] 25.4% | [6] 20.6%

Cc1c(/C=N/NC(=O)c2ccc(Cl)cc2)c(=O)n(-c2ccccc2)n1C
inactive: [1] -43% | [2] -20.9% | [3] -53.4% | [4] -32.4% | [5] -52% | [6] -65.2%

N#CC1OC1c1ccccn1 (configuration not stated)
inactive: [1] -6.25% | [2] 7.05% | [3] -12.3% | [4] 9.05% | [5] 5.35% | [6] -21.6%

COc1ccccc1CC(=O)O
inactive: [1] 27.9% | [2] 2.15% | [3] 16.4% | [4] 17.3% | [5] -1.85% | [6] 0.05%

O=C(NCCCCCCNC(=O)OCOC(=O)NCCCCCCNC(=O)Nc1ccc(SCCO)cc1)Nc1ccc(SCCO)cc1
inactive: [1] 15.7% | [2] 12.4% | [3] 16.3% | [4] 21.1% | [5] 27.2% | [6] -36.9%

CC(=O)N/N=C/c1ccc([N+](=O)[O-])s1
inactive: [1] 13.3% | [2] 15.1% | [3] 33.3% | [4] -11.8% | [5] 3.55% | [6] 45.5%

CC1(C)N=C(/C=N/O)C(C)(C)N1O
inactive: [1] 6.65% | [2] 0.55% | [3] 6.15% | [4] 6.3% | [5] -4.95% | [6] -18.7%

O=C(c1ccccc1)C1CCC(C(=O)c2ccccc2)C1=O (configuration not stated)
inactive: [1] 15.8% | [2] 14.3% | [3] -8% | [4] 17.9% | [5] 7.3% | [6] -17.2%

CC(C)CSCC1OC(n2cnc3c(N)nccc32)C(O)C1O (configuration not stated)
inactive: [1] -6.15% | [2] -13.8% | [3] -7.85% | [4] 10% | [5] -12.7% | [6] -20.4%

CCCCCCCCCCCCCCCCCC(=O)N/N=C/c1ccccc1OC
inactive: [1] 7.05% | [2] 11.9% | [3] 9.25% | [4] -1.6% | [5] -2.05% | [6] 28.1%

CCCN(CCC)CC(O)c1cccc2c1cc(Cl)c1ccccc12 (configuration not stated)
active: [1] 99.6% | [2] 99.7% | [3] 99.8% | [4] 99% | [5] 91.3% | [6] 99.7%

CCCCCSc1ncnc2c1ncn2CO
inactive: [1] 0.9% | [2] 18.1% | [3] 7.45% | [4] 9.75% | [5] 42.7% | [6] 3.6%

O=[N+]([O-])C(C=C(n1nnc2ccccc21)n1nnc2ccccc21)=C(n1nnc2ccccc21)n1nnc2ccccc21
inactive: [1] -20.1% | [2] -2.75% | [3] 16.7% | [4] 4.2% | [5] -6.45% | [6] 5.35%

Clc1ccc(C2=NON(c3ncccn3)C3N=CC=CN23)cc1 (configuration not stated)
inactive: [1] 9.7% | [2] -20.8% | [3] 0.55% | [4] -6.75% | [5] 0.05% | [6] 19%

CCc1c2c(nc3ccc(O)cc13)-c1cc3c(c(=O)n1C2)COC(=O)[C@]3(O)CC
inactive: [1] 33.2% | [2] -5.5% | [3] -5.9% | [4] 10.6% | [5] 7.5% | [6] -7.25%

Cc1cc(Cl)ccc1C1OC(=O)c2c1ccc1ccccc21 (configuration not stated)
inactive: [1] 16.9% | [2] 6.8% | [3] -6.25% | [4] 15.6% | [5] 7.5% | [6] 13.8%

O=C(O)C12C3CCC(C3)C1(C(=O)O)C1CCC2C1 (configuration not stated)
inactive: [1] -13.3% | [2] -13.9% | [3] -14.4% | [4] 24.3% | [5] -0.65% | [6] -12.2%

CSc1cnn(CCC#N)c(=O)n1
inactive: [1] 16.4% | [2] 14.1% | [3] 19.9% | [4] 2.4% | [5] 15.7% | [6] 2.35%

CCN(CC)C(=O)c1cncc(C(N)=O)c1
inactive: [1] 4.85% | [2] -14.7% | [3] 28% | [4] 10.8% | [5] 12.7% | [6] 14.2%

CCCCCCCCC1CO1 (configuration not stated)
inactive: [1] 0.9% | [2] 3.55% | [3] -10.8% | [4] -19.5% | [5] -3.95% | [6] -6.85%

COC(=O)C(C(Br)C(=O)c1ccccc1)C(c1ccccc1)[N+](=O)[O-] (configuration not stated)
active: [2] 85.3% | [5] 85.9% | [6] 94.5%
inactive: [1] 68.7% | [3] 54.1% | [4] 2.3%

NCCCN(CCCCN(CCCN)C(=O)OCc1ccccc1)C(=O)OCc1ccccc1
inactive: [1] 6.85% | [2] -13.1% | [3] -18.9% | [4] 8.55% | [5] 1.2% | [6] -55.9%

CCCCCCCC1CCCC1=O (configuration not stated)
inactive: [1] -32.1% | [2] -53.6% | [3] -37.8% | [4] 5.7% | [5] -31.8% | [6] -0.8%

C=C1[C@@H]([C@@]2(C)C=CC(=O)C(C)(C)[C@@H]2CC(=O)OC)CC[C@@]2(C)C(c3ccoc3)OC(=O)[C@H]3O[C@]132 (some centres not stated)
inactive: [1] -3.35% | [2] -1.5% | [3] 16.9% | [4] 15.5% | [5] 16.4% | [6] -34.5%

CSc1nn(C)c2cc(C)c3ccccc3[n+]12
inactive: [1] 20.4% | [2] -7.8% | [3] -10.2% | [4] 7.25% | [5] 4.6% | [6] -16.4%

O=C(COc1cc(Cl)c(Cl)cc1Cl)Nc1ccccc1Br
inactive: [1] 2.5% | [2] -6.9% | [3] 0.1% | [4] -15.9% | [5] 2.2% | [6] -8.85%

Nc1ccc(C(=O)O)cc1Cl
inactive: [1] 0.85% | [2] 0.75% | [3] 2.9% | [4] -35.5% | [5] -6.3% | [6] -22.2%

COc1cc(C(=O)O)cc(OC)n1
inactive: [1] 10.8% | [2] 4.15% | [3] -6.6% | [4] -36.4% | [5] -16.9% | [6] 8.25%

CC(C)(CS(C)(=O)=O)C(=O)O
inactive: [1] 2.5% | [2] -18.9% | [3] 3.05% | [4] -7.55% | [5] -2.05% | [6] 4.65%

Cc1cc([N+](=O)[O-])cnc1Cl
inactive: [1] -14.1% | [2] -22.2% | [3] -11.6% | [4] -15.9% | [5] 12% | [6] -16.8%

Cc1ccc(N=Nc2c(O)c3ccccc3[nH]c2=O)c(S(=O)(=O)N(C)C)c1
inactive: [1] 29.7% | [2] -24.2% | [3] -24.9% | [4] 29.6% | [5] -27.2% | [6] -17.5%

N[C@H]1c2c(Cl)cccc2C(=O)[C@H]1O
inactive: [1] -3.7% | [2] -1.35% | [3] -23.2% | [4] -4.65% | [5] -2.2% | [6] -49.5%

CC(=O)N(C(C)=O)n1c(Cc2ccc(Cl)cc2)n[nH]c1=O
inactive: [1] 32.1% | [2] -53.7% | [3] -26.3% | [4] -5.55% | [5] -30.9% | [6] -65%

CN(C)c1ccc(-c2cccc[n+]2C)cc1
inactive: [1] -12.8% | [2] 12.2% | [3] 3.05% | [4] 3.25% | [5] 0.1% | [6] 25.7%

CC(=O)NNc1nc(C)c(C(=O)NNC(=O)C(=O)Nc2ccc(Cl)cc2)s1
inactive: [1] 27% | [2] -0.4% | [3] 16.5% | [4] -63.2% | [5] 20% | [6] 22.9%

O=C(O)C12CCCC(CCC1)C2
inactive: [1] -2.2% | [2] 1.05% | [3] -3.8% | [4] -4.35% | [5] -0.2% | [6] -0.55%

CCCCCCC(O)Cc1ccccc1 (configuration not stated)
inactive: [1] 5.95% | [2] 5.1% | [3] -5.5% | [4] -12.3% | [5] -24.9% | [6] 1.2%

O=C1OC2(OC2c2ccccc2)c2ccccc21 (configuration not stated)
inactive: [1] 0.25% | [2] -8.95% | [3] -37.2% | [4] -15.2% | [5] -29.8% | [6] -22.1%

COC(=O)c1ccc(Cc2ccc(C(=O)OC)o2)o1
inactive: [1] -9.05% | [2] 9.2% | [3] -5.25% | [4] -25.4% | [5] -8.35% | [6] -13.8%
